# Results taken from PubChem BioAssay (NCATS).
# Records with an inconclusive call do not appear. Unmarked numbers belong to inactive results. Calls of active or inactive are those of the source. The call rests on the fitted dose curve; in most records, active means well fitted cell-killing curve with a large enough effect; inconclusive means small, poorly fitted or top-dose-only effect, or effect the other way; inactive means no such curve, though single readings can be large or run the other way. Starred links: 1 amine or outer side, 2 acyl side, 3 side chain; linkers in the order of their positions; H or OH if unused. Positions of bridges follow the written chain, without caps; N, C: chain ends. Non-standard residues stand in square brackets, D forms with d. Residues, ends and D or L forms follow the SMILES beside them. Chains are numbered I, II in the order given. Actinocin(9to1) = Cc1c2oc3c(C)ccc(C(=O)[*:1])c3nc-2c(C(=O)[*:2])c(N)c1=O; NMeV = CN[CH](C(=O)O)C(C)C; Sar = CNCC(=O)O
# Key:
# [1] = Quantitative High-Throughput drug screen in 47 multiple myeloma cell lines against the NCATS MIPE library collection: OCIMY1_PLB cell viability assay (AID 1918979); further: nearly all actives have a fitted effect of over 35% in size;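 on viability: 100% = DMSO-only wells and 0% = cell-free media-only wells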
# Outline: (§1)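 ATP-based luminescence (CellTiter-Glo, 5 min RT incubation) quantified surviving cells following two days' treatment with MIPE 4.0 agents at 37 °C, 5% CO2.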
# [2] = Quantitative High-Throughput drug screen in 47 multiple myeloma cell lines against the NCATS MIPE library collection: MM1R_ATCC cell viability assay (AID 1918981); further: nearly all actives have a fitted effect of over 35% in size
# Outline: as §1
# [3] = Quantitative High-Throughput drug screen in 47 multiple myeloma cell lines against the NCATS MIPE library collection: LP1_DSMZ cell viability assay (AID 1918982); further: nearly all actives have a fitted effect of over 35% in size
# Outline: as §1
# [4] = Quantitative High-Throughput drug screen in 47 multiple myeloma cell lines against the NCATS MIPE library collection: KMS28PE_JCRB cell viability assay (AID 1918983); further: nearly all actives have a fitted effect of over 35% in size
# Outline: as §1
# [5] = Quantitative High-Throughput drug screen in 47 multiple myeloma cell lines against the NCATS MIPE library collection: L363_DSMZ cell viability assay (AID 1918984); further: nearly all actives have a fitted effect of over 40% in size
# Outline: as §1
# [6] = Quantitative High-Throughput drug screen in 47 multiple myeloma cell lines against the NCATS MIPE library collection: KMS34_JCRB cell viability assay (AID 1918985); further: nearly all actives have a fitted effect of over 40% in size
# Outline: as §1
# [7] = Quantitative High-Throughput drug screen in 47 multiple myeloma cell lines against the NCATS MIPE library collection: OCIMY7_PLB cell viability assay (AID 1918987); settings: OCI-MY7 myeloma viability, CellTiter-Glo ATP, 48 h; viability (% of DMSO): at 45.8 µM (top of the series); further: nearly all actives have a fitted effect of over 65% in size
# Outline: as §1
# [8] = Quantitative High-Throughput drug screen in 47 multiple myeloma cell lines against the NCATS MIPE library collection: OCIMY5_PLB cell viability assay (AID 1918988); further: nearly all actives have a fitted effect of over 65% in size
# Outline: as §1
# [9] = Quantitative High-Throughput drug screen in 47 multiple myeloma cell lines against the NCATS MIPE library collection: OPM1_PLB cell viability assay (AID 1918989); further: nearly all actives have a fitted effect of over 40% in size
# Outline: as §1
# [10] = Quantitative High-Throughput drug screen in 47 multiple myeloma cell lines against the NCATS MIPE library collection: SKMM1_PLB cell viability assay (AID 1919863); settings: SKMM1 myeloma viability, CellTiter-Glo ATP, 48 h; viability: hits give low values; further: nearly all actives have a fitted effect of over 35% in size
# Outline: as §1
# [11] = Quantitative High-Throughput drug screen in 47 multiple myeloma cell lines against the NCATS MIPE library collection: U266_ATCC cell viability assay (AID 1919864); further: nearly all actives have a fitted effect of over 35% in size;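 on viability (% of DMSO control): 0% = media-only wells without cells and 100% = DMSO-only wells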
# Outline: as §1
# [12] = Quantitative High-Throughput drug screen in 47 multiple myeloma cell lines against the NCATS MIPE library collection: XG6_PLB cell viability assay (AID 1919865); further: nearly all actives have a fitted effect of over 40% in size
# Outline: as §1
# [13] = Quantitative High-Throughput drug screen in 47 multiple myeloma cell lines against the NCATS MIPE library collection: XG1_PLB cell viability assay (AID 1919866); further: nearly all actives have a fitted effect of over 35% in size
# Outline: as §1
# [14] = Quantitative High-Throughput drug screen in 47 multiple myeloma cell lines against the NCATS MIPE library collection: VP6_DJ cell viability assay (AID 1919867); further: nearly all actives have a fitted effect of over 40% in size;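 on viability (% of DMSO): 100% = DMSO-only wells and 0% = wells with media alone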
# Outline: as §1
# [15] = Quantitative High-Throughput drug screen in 47 multiple myeloma cell lines against the NCATS MIPE library collection: UTMC2_PLB cell viability assay (AID 1919868); settings: CellTiter-Glo ATP luminescence, 48 h; viability (% of DMSO control): at 45.8 µM (top of the series); further: nearly all actives have a fitted effect of over 55% in size
# Outline: as §1
# [16] = Quantitative High-Throughput drug screen in 47 multiple myeloma cell lines against the NCATS MIPE library collection: PE2_PLB cell viability assay (AID 1919869); further: nearly all actives have a fitted effect of over 35% in size
# Outline: as §1
# [17] = Quantitative High-Throughput drug screen in 47 multiple myeloma cell lines against the NCATS MIPE library collection: PCM6_Riken cell viability assay (AID 1919870); further: nearly all actives have a fitted effect of over 30% in size
# Outline: as §1
# [18] = Quantitative High-Throughput drug screen in 47 multiple myeloma cell lines against the NCATS MIPE library collection: RPMI8226_ATCC cell viability assay (AID 1919871); further: nearly all actives have a fitted effect of over 30% in size
# Outline: as §1
# [19] = Quantitative High-Throughput drug screen in 47 multiple myeloma cell lines against the NCATS MIPE library collection: OPM2_DSMZ cell viability assay (AID 1919872); further: nearly all actives have a fitted effect of over 30% in size
# Outline: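 Primary qHTS used for cherry-picking: cells at 500/well, library compounds for 48 h (37C, 5% CO2), luminescent ATP assay.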
# [20] = Quantitative High-Throughput drug screen in 47 multiple myeloma cell lines against the NCATS MIPE library collection: MM1S_ATCC cell viability assay (AID 1918980); further: nearly all actives have a fitted effect of over 45% in size
# Outline: as §1
# Potency means the concentration at half of the fitted maximal effect.
smiles,measurement,setting,value
C=C1C(=O)O[C@H]2[C@@H]1CCC(C)=CCC[C@@]1(C)O[C@@H]21,Potency,[1],5.26 µM (active)
same,Potency,[2],3.72 µM (active)
same,Potency,[3],5.9 µM (active)
same,Potency,[4],7.43 µM (active)
same,Potency,[5],9.35 µM (active)
same,Potency,[6],2.09 µM (active)
same,Potency,[7],0.526 µM (active)
same,Potency,[8],4.18 µM (active)
same,Potency,[9],4.69 µM (active)
same,Potency,[10],16.6 µM (active)
same,Potency,[11],6.62 µM (active)
same,Potency,[12],5.9 µM (active)
same,Potency,[13],2.64 µM (active)
same,Potency,[14],4.18 µM (active)
same,Potency,[15],4.69 µM (active)
same,Potency,[16],3.32 µM (active)
same,Potency,[17],3.32 µM (active)
same,Potency,[18],5.26 µM (active)
same,Potency,[19],5.9 µM (active)
CC1=C(C(=O)Nc2cc3cn[nH]c3cc2F)C(c2ccc(Cl)cc2F)N=C(c2ccnc(Cl)c2)N1 (stereo not given),Potency,[1],inactive
same,Potency,[2],18.7 µM (active)
same,Potency,[3],inactive
same,Potency,[4],20.9 µM (active)
same,Potency,[5],18.7 µM (active)
same,Potency,[7],5.9 µM (active)
same,Potency,[9],18.7 µM (active)
same,Potency,[12],14.8 µM (active)
same,Potency,[14],18.7 µM (active)
same,Potency,[15],3.72 µM (active)
same,Potency,[17],6.62 µM (active)
CCCNC(=O)[C@H]1O[C@H]1C(=O)N[C@H](C(=O)N1CCC[C@@H]1C(=O)OC)C(C)CC (stereo not given in full),Potency,[1],5.9 µM (active)
same,Potency,[20],2.35 µM (active)
same,Potency,[4],7.43 µM (active)
same,Potency,[5],8.33 µM (active)
same,Potency,[6],4.18 µM (active)
same,Potency,[8],2.64 µM (active)
same,Potency,[9],18.7 µM (active)
same,Potency,[10],20.9 µM (active)
same,Potency,[11],10.5 µM (active)
same,Potency,[12],8.33 µM (active)
same,Potency,[13],14.8 µM (active)
same,Potency,[14],16.6 µM (active)
same,Potency,[16],4.18 µM (active)
same,Potency,[17],16.6 µM (active)
same,Potency,[18],20.9 µM (active)
same,Potency,[19],11.8 µM (active)
N#CNC(=NCCCCCCOc1ccc(Cl)cc1)Nc1ccncc1,Potency,[1],0.0105 µM (active)
same,Potency,[2],0.0093 µM (active)
same,Potency,[3],0.0187 µM (active)
same,Potency,[4],0.132 µM (active)
same,Potency,[5],0.662 µM (active)
same,Potency,[6],0.0148 µM (active)
same,Potency,[7],inactive
same,Potency,[8],0.0074 µM (active)
same,Potency,[9],0.003 µM (active)
same,Potency,[11],18.7 µM (active)
same,Potency,[12],18.7 µM (active)
same,Potency,[17],0.001 µM (active)
same,Potency,[18],0.0418 µM (active)
same,Potency,[19],0.0148 µM (active)
C=C1CCC2[C@](C)(CO)C(O)CC[C@]2(C)C1CC=C1C(=O)OCC1O (stereo not given in full),Potency,[1],inactive
same,Potency,[20],inactive
same,Potency,[3],inactive
same,Potency,[9],inactive
same,Potency,[11],inactive
same,Potency,[12],inactive
same,Potency,[13],inactive
same,Potency,[14],inactive
same,Potency,[16],inactive
same,Potency,[17],inactive
same,Potency,[18],0.0171 µM (active)
same,Potency,[19],inactive
Cc1ccc(O)c(C(CCN(C(C)C)C(C)C)c2ccccc2)c1 (stereo not given),Potency,[1],inactive
same,Potency,[20],inactive
same,Potency,[4],inactive
same,Potency,[5],inactive
same,Potency,[7],inactive
same,Potency,[9],inactive
same,Potency,[11],inactive
same,Potency,[12],inactive
same,Potency,[13],inactive
same,Potency,[16],inactive
same,Potency,[17],inactive
same,Potency,[18],inactive
same,Potency,[19],inactive
COc1cc([C@@H]2c3cc4c(cc3[C@@H](O[C@@H]3O[C@@H]5CO[C@@H](c6cccs6)O[C@@H]5[C@H](O)[C@@H]3O)[C@H]3COC(=O)[C@H]23)OCO4)cc(OC)c1O,Potency,[1],8.33 µM (active)
same,Potency,[20],0.059 µM (active)
same,Potency,[4],2.64 µM (active)
same,Potency,[5],0.833 µM (active)
same,Potency,[6],1.87 µM (active)
same,Potency,[8],1.66 µM (active)
same,Potency,[9],1.18 µM (active)
same,Potency,[11],14.8 µM (active)
same,Potency,[12],0.0469 µM (active)
same,Potency,[14],0.469 µM (active)
same,Potency,[16],0.166 µM (active)
same,Potency,[17],0.662 µM (active)
same,Potency,[19],4.18 µM (active)
CCc1cc(C(C)=NOCc2ccc(C3CCCCC3)c(C(F)(F)F)c2)ccc1CN1CC(C(=O)O)C1,Potency,[1],inactive
same,Potency,[20],inactive
same,Potency,[9],18.7 µM (active)
same,Potency,[10],18.7 µM (active)
same,Potency,[11],inactive
same,Potency,[14],11.8 µM (active)
same,Potency,[17],11.8 µM (active)
"Cc1c2oc3c(C)ccc(C(=O)NC4C(=O)NC(C(C)C)C(=O)N5CCCC5C(=O)N(C)CC(=O)N(C)C(C(C)C)C(=O)OC4C)c3nc-2c(C(=O)NC2C(=O)NC(C(C)C)C(=O)N3CCCC3C(=O)N(C)CC(=O)N(C)C(C(C)C)C(=O)OC2C)c(N)c1=O (stereo not given) (I: TVP[Sar][NMeV] / II: TVP[Sar][NMeV]; ester I:1-I:C, II:1-II:C; linker I:N-II:N via Actinocin(9to1); configuration not given here)",Potency,[1],inactive
same,Potency,[2],inactive
same,Potency,[3],inactive
same,Potency,[4],inactive
same,Potency,[5],inactive
same,Potency,[6],inactive
same,Potency,[7],inactive
same,Potency,[8],inactive
same,Potency,[9],inactive
same,viability,[10],-11%
same,Potency,[11],inactive
same,Potency,[12],inactive
same,Potency,[13],inactive
same,Potency,[14],inactive
same,Potency,[16],inactive
same,Potency,[17],inactive
same,Potency,[18],inactive
same,Potency,[19],inactive
CC(=CC(=O)Nc1ccccc1C(=O)O)c1ccc2ccccc2c1,Potency,[1],inactive
same,Potency,[20],8.33 µM (active)
same,Potency,[4],inactive
same,Potency,[12],7.43 µM (active)
same,Potency,[14],18.7 µM (active)
same,Potency,[16],23.5 µM (active)
same,Potency,[19],inactive
C[C@H](NCc1ccc(OCc2cccc(F)c2)cc1)C(N)=O,Potency,[1],10.5 µM (active)
same,Potency,[2],7.43 µM (active)
same,Potency,[3],11.8 µM (active)
same,Potency,[4],9.35 µM (active)
same,Potency,[5],1.48 µM (active)
same,Potency,[6],10.5 µM (active)
same,Potency,[8],7.43 µM (active)
same,Potency,[9],2.64 µM (active)
same,Potency,[10],18.7 µM (active)
same,Potency,[11],7.43 µM (active)
same,Potency,[12],1.66 µM (active)
same,Potency,[13],3.72 µM (active)
same,Potency,[14],2.35 µM (active)
same,Potency,[15],1.18 µM (active)
same,Potency,[16],2.09 µM (active)
same,Potency,[17],2.09 µM (active)
same,Potency,[18],16.6 µM (active)
same,Potency,[19],11.8 µM (active)
N#CC(=Cc1ccc(O)c(O)c1)C(=O)NCc1ccccc1,Potency,[1],inactive
same,Potency,[20],26.4 µM (active)
same,Potency,[4],inactive
same,Potency,[5],3.32 µM (active)
same,Potency,[7],5.9 µM (active)
same,Potency,[9],9.35 µM (active)
same,Potency,[11],26.4 µM (active)
same,Potency,[12],8.33 µM (active)
same,Potency,[14],18.7 µM (active)
same,Potency,[16],14.8 µM (active)
same,Potency,[17],10.5 µM (active)
same,Potency,[19],inactive
